Dicer inh – inhibitors of Dicer pre-microRNA processing, primary screen, biochemical, cat-ELCCA, chemiluminescence; z-score at 25 µM; 47,000 compounds, 6% hits; cat-ELCCA pre-miR-21 Dicer processing; stronger effect = higher value; Endoribonuclease Dicer (Homo sapiens), Q9UPY3; in the data active means z-score above about 3, passing the limit was not always enough;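 further: higher signal means more uncleaved substrate so more Dicer inhibition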
Of the large screens only hits and unclear results are named; the others gave an inactive call. The sample as a whole holds a higher share of hits than the screen did.

O=C(CSC1=NCCS1)Nc1nccs1	Dicer inh 4
COc1ccccc1C1CCN(c2ccc([N+](=O)[O-])c(OC)c2)CC1	Dicer inh 3.44
Cc1ccc(-c2nc(NC(=O)c3ccccc3)sc2C)cc1Cl	none
CC1CCN(C(=O)Cn2nnc3sc4c(c3c2=O)CCC(C)C4)CC1 (stereo unspecified)	Dicer inh 3
COc1ccc(-c2nnc(SCc3cccc4ccccc34)o2)c(OC)c1	Dicer inh 227
COC(=O)Nc1ccc(S(=O)(=O)N2CCCc3ccccc32)cc1	none
COc1cc(CN2CCN(Cc3ccc(OC)cc3OC)CC2)cc(OC)c1	none
Cc1ccc(C(C)C)c(OCCSc2ncnc3nc[nH]c23)c1	none
CC(C)OC(=O)CNc1n[nH]c(=O)[nH]c1=O	none
COC(=O)C1=C(C)NC2=C(C(=O)c3ccccc32)C1c1ccccc1OCc1cccc(F)c1 (stereo unspecified)	none
CCOc1ccccc1O[C@@H](c1ccccc1)[C@H]1CNCCO1	none
CSc1sc(C#N)c2c1/C(=N/OC(C)=O)CCC2	none
CCn1nc(-c2ccncc2)nc2c(=O)n(C)c(=O)nc1-2	none
CCOC(=O)CCN1C(=O)c2ccccc2C1=O	none
CCC(C)S(=O)(=O)c1scc(-c2ccc(Cl)cc2)c1C#N (stereo unspecified)	none
Cc1ccccc1OCc1nc(C#N)c(NCCN(C)C)o1	none
CCOc1ccc(S(=O)(=O)n2ccnc2)cc1C	none
CCCN1C(=O)C2(/C(=C(/O)c3ccccc3)C(=O)C(=O)N2CCCOC)c2ccccc21 (stereo unspecified)	Dicer inh 5
CSc1ccccc1NC(=O)c1cnn2c1NC(c1cccs1)CC2C(F)(F)F (stereo unspecified)	none
O=C(CN1C(=O)/C(=C\c2ccc(F)cc2)N=C1c1ccccc1)c1ccco1	Dicer inh 3.8
CC(C(=O)NNC(=S)NCC1CC1)n1nnc(N2CCOCC2)n1 (stereo unspecified)	Dicer inh 3.9
CCOc1ccc(NC2CC(=O)N(c3ccc(OC)cc3OC)C2=O)cc1 (stereo unspecified)	none
c1ccc(-c2nc3ccccc3s2)cc1	none
O=C1Nc2ccccc2C1=Nc1ccc(Cc2ccc(N=C3C(=O)Nc4ccccc43)cc2)cc1	Dicer inh 3.9
O=C1c2ccccc2C(=O)N1CN1CCN(C(c2ccccc2)c2ccccc2)CC1	none
CCOC(=O)c1cc(C#N)c(Sc2n[nH]c(=O)n2Cc2ccc(C(F)(F)F)cc2)nc1C	none
COC(=O)C1=C(C)NC2=C(C(=O)CCC2)C1c1ccc(C(F)(F)F)cc1Cl (stereo unspecified)	none
COc1ccccc1-c1nc(-c2ccc(Cl)cc2)no1	none
O=C(NC(=S)N1CCN(c2ncc(C(F)(F)F)cc2Cl)CC1)c1ccccc1	Dicer inh 30
COCCOC(=O)c1c(C)oc2cc(Br)c(OCc3cccc(OC)c3)cc12	none
N/C(=N\S(=O)(=O)c1cc(C(F)(F)F)cc(C(F)(F)F)c1)N1CCSCC1	Dicer inh 5.5
COCc1cc(=O)oc2cc(N)ccc12	none
Cc1cccc(Nc2nnc(-c3ccc(C)c(S(N)(=O)=O)c3)c3ccccc23)c1	none
O=C(CSc1nc(-c2ccccc2)cc(C(F)(F)F)n1)Nc1ccc2c(c1)OCO2	none
CCOC(=O)c1c(C)oc2ccc(O)c(CN(C)C)c12	Dicer inh 4
CC(C)c1ccc(NC(=S)NN)cc1	none
Cc1ccc2nc(Cc3ccc4nc(N)sc4c3)oc2c1	Dicer inh 4.7
O=C1CC(c2nc3ccccc3[nH]2)CN1c1ccccc1 (stereo unspecified)	none
COc1ccc(-c2cc3nccc(-c4ccccc4O)n3n2)cc1	none
COc1cccc(C2C(C(=O)OC3CCCC3)=C(C)NC3=C2C(=O)CC(c2ccccc2)C3)c1OC (stereo unspecified)	none
FC(F)(F)c1[nH]ncc1-c1nnnn1-c1ccccc1	Dicer inh 3.27
CC(=O)Oc1ccc2nc(-c3ccccc3)oc(=O)c2c1	none
CCOC(=O)CC(=O)NC(=O)OCC	none
Cc1ccc(S(=O)(=O)NC(=O)Nc2nc(-c3ccc(C)c(Cl)c3)c(C)s2)cc1	none
FC(F)(F)c1c(-c2nnnn2-c2ccccc2)cnn1-c1ccccc1Cl	none
NNC(=O)CN1C(=O)CSc2ccc(C(F)(F)F)cc21	Dicer inh 6.2
COc1ccc(C2/C(=C(\O)c3ccc(C)cc3)C(=O)C(=O)N2CCCN(C)C)cc1 (stereo unspecified)	none
Cn1c(=O)n(CC(=O)O)c2ccccc21	Dicer inh 3.57
Clc1ccccc1Cc1cn2cc(-c3ccccc3)nc2s1	Dicer inh 4.1
C=CCN1C(=O)C(O)(CC(=O)c2ccc3c(c2)CCCC3)c2ccccc21 (stereo unspecified)	none
Oc1cccc(N2Cc3ccccc3C2)c1	Dicer inh 4.44
Cn1c(=O)c2c(nc(Oc3ccc(F)cc3)n2C)n(C)c1=O	none
CC(C)c1ccc(NC(=O)CSc2n[nH]c(=O)n2C(C)c2ccccc2)cc1 (stereo unspecified)	none
c1ccc(-c2noc(-c3cccc4ccccc34)n2)nc1	none
COc1ccc(C(=O)CSc2ncnc3sc4c(c23)CCCC4)cc1	none
CSc1sc(-c2nc(C(C)(C)C)cs2)c2c1C(=O)CCC2	none
CC(=O)ON=C1c2cc([N+](=O)[O-])ccc2-c2ccc([N+](=O)[O-])cc21	none
CCOC(=O)c1c(NC(=O)Nc2cccc(C(F)(F)F)c2)sc2c1CCC(C)C2 (stereo unspecified)	none
O=c1[nH]cc(NCc2ccccc2)c(=O)[nH]1	none
CCOC(=O)c1c(C)noc1-c1csc(Nc2c(C)cc(C)cc2C)n1	none
CC(=O)NC(COC(C)=O)C(OC(C)=O)c1ccc([N+](=O)[O-])cc1 (stereo unspecified)	none
CN(C)CCCN(Cc1ccc2c(c1)OCO2)C(=O)NC1CCCCC1	Dicer inh 4.7
CCCCOc1ccc(N2C(=O)C3C4c5ccccc5C(CO)(c5ccccc54)C3C2=O)cc1 (stereo unspecified)	Dicer inh 3.3
COc1ccc2c(c1)CCc1sc(NC(=O)c3cccs3)nc1-2	none
Cc1ccc2nc(Cc3ccc(N)cc3)oc2c1	none
COc1ccc(C(Nc2ccccn2)c2ccc3ccc(C)nc3c2O)cc1 (stereo unspecified)	none
CCSc1nnc2[nH]c(=O)cc(N)n12	none
CCc1ccc2[nH]c3sc(C)nc3c2c1	none
Cn1c(SCC(=O)Nc2cccc(C(F)(F)F)c2)nnc1-c1cncc(C#Cc2ccccc2)c1	none
COC(=O)C1=C(C)NC2=C(C(=O)CC(c3ccc(OC)c(OC)c3)C2)C1c1ccc(SC)cc1 (stereo unspecified)	none
N#C/C(=C\c1ccc(-c2cc(C(F)(F)F)cc(C(F)(F)F)c2)o1)C(=O)NCCc1c[nH]c2ccccc12	none
COc1ccc(OCC(O)CNC(C)C)cc1 (stereo unspecified)	none
Cc1ccc(-n2cccc2)c(NC(=O)C(c2ccccc2)C2CCCC2)c1 (stereo unspecified)	none
Cc1cccn2cc(-c3ccc(F)cc3)nc12	none
Cc1ccc(S(=O)(=O)N(C)C)cc1NC(=O)Nc1cccs1	none
Cc1cccc(NC(=O)Nc2cccs2)n1	none
CC1/C(=N\O)CC(c2ccccc2)N(C)C1c1ccccc1 (stereo unspecified)	none
CC1CN(c2ccc(Oc3ccccc3)cc2)c2nc3c(c(=O)n(CC(=O)O)c(=O)n3C)n2C1 (stereo unspecified)	none
Cn1nc(-c2ccccc2)cc1NS(=O)(=O)c1ccc(C(F)(F)F)cc1	none
O=[N+]([O-])c1ccc(N2CCCCC2)c(C(F)(F)F)c1	none

Bioassay records from PubChem BioAssay.
